Reference: PubChem BioAssay (NCATS)
Results filed as inconclusive are left out. A number with no mark means an inactive call. Calls of active or inactive are those of the source. Calls follow the shape of the dose curve; as a rule, active = well fitted curve in the direction sought with a large enough effect; inconclusive = small, poorly fitted or top-dose-only effect, or effect the other way, or another doubt; inactive = no such curve, though single readings can be large or run the other way.

Biological target: Transient receptor potential cation channel subfamily V member 1 (Homo sapiens) (UniProt Q8NER1)
Test: HTS Assay for Compounds that Act as Enhancers of the Vanilloid Receptor 1 (AID 488979); also: 0% is about no effect
Details: TRPV1-expressing cells, enhancer of channel activity; series mostly up to 41.7 µM; activity change, positive = enhancement: at the top concentration
Description: The transient receptor potential ion channel, family V, number 1, (TRPV1) is one of the most important molecular transducers of painful stimuli and a potential target for analgesic drug development. Although recent clinical trials with orthosteric antagonists have not produced a successful drug because of a hyperthermia side effect and their tendency to block thermal noxious pain, this ion channel is undeniably well placed in the pain pathway, and the idea of blocking pain signals before they enter the CNS is an excellent concept and of proven efficacy when TRPV1 agonists are used. We propose a new approach involving allosteric modulation to impose an activity-dependent constraint within the context of inflammation and tissue damage that would alter the responsiveness of the channel in a way that an orthosteric vanilloid antagonist cannot achieve. We believe that the allosteric modulator approach has not been explored for this target.
The main goal of this proposal is to identify additional, new, potent allosteric modulators of TRPV1 that can be used to investigate TRPV1 function. Our recent report provides evidence of proof of concept, but the compounds are just at the edge of utility in terms of potency. […] The question of whether they can be used as analgesic agents is complex, but if suitable compounds are identified then testing for analgesic properties will be conducted.
Upon TRPV1 activation in TRPV1 cells, the channel opens and extracellular cations flow through the channel into the cytosol. A calcium binding dye (Fluo-8) becomes fluorescent when bound to calcium. This dye is pre-loaded into cells and is used as a marker for calcium influx.
The amount of accumulated calcium is precisely quantified using the FDSS kinetic reader and the calcium dye.
For the HTS assay, freshly prepared cells are plated at a density of 2000/well in 3 ul medium in 1536-well plates and cultured overnight at 35.5C. Cells will be loaded with 1 ul of the homogeneous calcium dye (ABD Bioquest) at room temperature for 40 to 90 minutes. Plates will be loaded into the FDSS kinetic reader and a 1 sec / cycle for 10 second baseline signal will be measured. Compound library will then be added with a pintool at 23 nl and measured kinetically for 3 minutes. This portion of the read is considered the agonist portion of the screen. Following the 3 minutes of incubation, an on board pipettor will deliver 1 ul of capsaicin for a final concentration equal to the EC20. Signal will be measured kinetically for an additional 2 minutes. This portion of the read is considered the allosteric enhancer portion of the screen.
The FDSS reader has a standard filter set capable of measuring calcium bound Fluo-8 (ex=480 and em=520 nm).

Chain of Transient receptor potential cation channel subfamily V member 1 (Homo sapiens) (Q8NER1 whole entry, looked up): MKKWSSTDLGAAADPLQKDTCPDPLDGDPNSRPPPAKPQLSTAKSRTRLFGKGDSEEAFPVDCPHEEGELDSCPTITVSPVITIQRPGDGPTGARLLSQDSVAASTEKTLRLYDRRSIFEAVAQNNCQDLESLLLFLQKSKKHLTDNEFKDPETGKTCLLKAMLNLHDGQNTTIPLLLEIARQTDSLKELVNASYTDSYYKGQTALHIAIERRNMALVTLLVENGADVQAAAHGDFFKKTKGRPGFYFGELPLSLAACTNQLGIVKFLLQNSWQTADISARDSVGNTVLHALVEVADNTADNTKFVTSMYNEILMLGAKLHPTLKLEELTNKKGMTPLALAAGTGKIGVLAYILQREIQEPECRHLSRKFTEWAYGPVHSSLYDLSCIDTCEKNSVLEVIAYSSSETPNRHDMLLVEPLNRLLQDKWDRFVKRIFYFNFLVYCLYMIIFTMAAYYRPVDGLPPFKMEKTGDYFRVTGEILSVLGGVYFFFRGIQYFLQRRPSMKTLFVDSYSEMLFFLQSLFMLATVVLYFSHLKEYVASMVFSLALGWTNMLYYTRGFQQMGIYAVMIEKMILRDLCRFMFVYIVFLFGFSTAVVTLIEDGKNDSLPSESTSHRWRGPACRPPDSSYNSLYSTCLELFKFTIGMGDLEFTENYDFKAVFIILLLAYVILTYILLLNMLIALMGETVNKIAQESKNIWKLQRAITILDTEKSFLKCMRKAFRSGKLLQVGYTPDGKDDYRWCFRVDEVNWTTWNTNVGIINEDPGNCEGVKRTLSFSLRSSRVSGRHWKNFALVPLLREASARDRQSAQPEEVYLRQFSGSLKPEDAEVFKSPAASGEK

Question: How did the “activity change, positive = enhancement” value turn out when `c1ccc(CCCN2CCN(CCOC(c3ccccc3)c3ccccc3)CC2)cc1` was run?
Answer: 8.17%

Question: `NCc1cc(=O)[nH]o1` was tested. Which “activity change, positive = enhancement” value did it give?
Answer: 1.6%

Question: For `NC(CCP(=O)(O)O)C(=O)O` (stereo not given), which “activity change, positive = enhancement” value is on record?
Answer: -1.98%

Question: How did the “activity change, positive = enhancement” value turn out when `CC(=O)[C@H]1CCC2C3CC[C@H]4C[C@H](O)CC[C@]4(C)C3CC[C@@]21C` (stereo not given in full) was run?
Answer: 6.8%

Question: With `NC(N)=NOCCC(N)C(=O)O` (stereo not given) as the compound, how does the “activity change, positive = enhancement” value read?
Answer: -5.59%

Question: How did the “activity change, positive = enhancement” value turn out when `COc1ccc2c(c[n+](C)c3c4cc5c(cc4ccc23)OCO5)c1OC` was run?
Answer: -18%

Question: `C=CCN1CC[C@]23CCCCC2[C@H]1Cc1ccc(O)cc13` (stereo not given in full) was tested. Which “activity change, positive = enhancement” value did it give?
Answer: 12.1%

Question: For `NC(=NCCC[C@H](N)C(=O)O)N[N+](=O)[O-]`, which “activity change, positive = enhancement” value is on record?
Answer: -2.56%

Question: Which “activity change, positive = enhancement” value does the source give for `CC(Cc1ccc(O)cc1)NCC(O)c1cc(O)cc(O)c1` (stereo not given) here?
Answer: -4.78%

Question: With `COc1cc(C(O)CN)ccc1O` (stereo not given) as the compound, how does the “activity change, positive = enhancement” value read?
Answer: 4.13%

Question: Which “activity change, positive = enhancement” value does the source give for `C[C@]12N[C@H](Cc3ccccc31)c1ccccc12` here?
Answer: 13.5%

Question: How did the “activity change, positive = enhancement” value turn out when `NC(=O)CN1CC(O)CC1=O` (stereo not given) was run?
Answer: -2.72%

Question: With `O=C(O)Cc1cnc[nH]1` as the compound, how does the “activity change, positive = enhancement” value read?
Answer: -2.62%

Question: `CC[C@@H]1C(=O)OC[C@@H]1Cc1cncn1C` was tested. Which outcome did it give?
Answer: inactive

Question: How did the “activity change, positive = enhancement” value turn out when `CC(C)Oc1cccnc1N(C)C1CCN(Cc2ccccc2)CC1` was run?
Answer: 3.82%

Question: How did the “activity change, positive = enhancement” value turn out when `NCCc1c[nH]c2ccc(O)cc12` was run?
Answer: 8.8%

Question: How did the “activity change, positive = enhancement” value turn out when `O=C(O)[C@@H]1CCN1` was run?
Answer: -4.52%

Question: With `Oc1ccc2c3c1O[C@H]1c4[nH]c5c(c4C[C@@]4(O)[C@@H](C2)N(CC2CC2)CC[C@]314)C[C@@]1(O)[C@H]2Cc3ccc(O)c4c3[C@@]1(CCN2CC1CC1)[C@H]5O4` as the compound, how does the “activity change, positive = enhancement” value read?
Answer: 11.5%

Question: How did the outcome turn out when `C[N+]1(C)C2CCC1CC(OC(=O)C(CO)c1ccccc1)C2` (stereo not given) was run?
Answer: inactive

Question: `CNCCc1c[nH]c2ccc(O)cc12` was tested. Which “activity change, positive = enhancement” value did it give?
Answer: -3.45%

Question: `Clc1cnc(Oc2ccc(Oc3ncc(Cl)cc3Cl)cc2)c(Cl)c1` was tested. Which “activity change, positive = enhancement” value did it give?
Answer: -1.54%

Question: With `NC1CCc2cc(O)c(O)cc2C1` (stereo not given) as the compound, how does the “activity change, positive = enhancement” value read?
Answer: 5.4%

Question: With `C[C@]12CCC3C(CC[C@H]4C[C@H](O)CC[C@]34C)C1CC[C@@H]2C(=O)CO` (stereo not given in full) as the compound, how does the “activity change, positive = enhancement” value read?
Answer: 7.53%

Question: How did the “activity change, positive = enhancement” value turn out when `Cc1nc(-c2ccc(-c3ccc(C(=O)N4CCc5cc6c(cc54)C4(CCN(C)CC4)CO6)cc3)c(C)c2)no1` was run?
Answer: 1.3%

Question: With `CCCN(CCC)C1CCc2ccc(O)cc2C1` (stereo not given) as the compound, how does the “activity change, positive = enhancement” value read?
Answer: 5.58%

Question: With `NC1CC1c1ccccc1` (stereo not given) as the compound, how does the “activity change, positive = enhancement” value read?
Answer: 4.19%

Question: How did the “activity change, positive = enhancement” value turn out when `CC(=O)NCCc1c[nH]c2ccccc12` was run?
Answer: -4.13%

Question: `Cc1c(C(=O)c2cccc3ccccc23)c2cccc3c2n1[C@H](CN1CCOCC1)CO3` was tested. Which “activity change, positive = enhancement” value did it give?
Answer: 17.9%

Question: Which “activity change, positive = enhancement” value does the source give for `CCCN(CCC)[C@@H]1CCc2ccc(O)cc2C1` here?
Answer: -7.8%

Question: With `CC1=NN=C(c2ccc(N)cc2)c2cc3c(cc2C1)OCO3` as the compound, how does the “activity change, positive = enhancement” value read?
Answer: 1.17%

Question: `Cc1nccc2c1[nH]c1ccccc12` was tested. Which “activity change, positive = enhancement” value did it give?
Answer: 7.6%

Question: `CC[C@@]1(O)C(=O)OCc2c1cc1n(c2=O)Cc2cc3ccccc3nc2-1` was tested. Which “activity change, positive = enhancement” value did it give?
Answer: -7.76%

Question: With `CN1C2CCC1CC(OC(=O)c1cc(Cl)cc(Cl)c1)C2` (stereo not given) as the compound, how does the “activity change, positive = enhancement” value read?
Answer: 25.2%

Question: How did the “activity change, positive = enhancement” value turn out when `CS(=N)(=O)CC[C@H](N)C(=O)O` (stereo not given in full) was run?
Answer: -1.23%

Question: How did the “activity change, positive = enhancement” value turn out when `CCCN1CCC[C@H](c2cccc(O)c2)C1` was run?
Answer: 6.88%

Question: Which “activity change, positive = enhancement” value does the source give for `C[C@@H]1O[C@H](C[N+](C)(C)C)C[C@H]1O` here?
Answer: 3.29%

Question: Which “activity change, positive = enhancement” value does the source give for `NC(CP(=O)(O)O)C(=O)O` (stereo not given) here?
Answer: 2.99%

Question: With `NCCc1c[nH]c2ccccc12` as the compound, how does the “activity change, positive = enhancement” value read?
Answer: 4.99%

Question: `O=C1CCCN1CC#CCN1CCCC1` was tested. Which “activity change, positive = enhancement” value did it give?
Answer: 2.8%

Question: Which “activity change, positive = enhancement” value does the source give for `Clc1ccc(C(c2ccc(Cl)cc2)n2cc[n+](CC(OCc3ccc(Cl)cc3Cl)c3ccc(Cl)cc3Cl)c2)cc1` (stereo not given) here?
Answer: 8.88%
